In PubChem BioAssay AID2328 (The Scripps Research Institute Molecular Screening Center, 2010):
This is one part of the list. The source made the active and inactive calls.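 Rule for the calls: active = mean inhibition over triplicates above a set limit taken from the primary EBNA-1 screen (cut at about 37% in these data); inactive = the rest.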

Target: Lytic switch protein BZLF1 (Epstein-Barr virus (strain B95-8)) (UniProt P03206)
Assay: EBV Zta DNA binding inhibitors, counter-screen for EBNA-1 inhibitor project, biochemical, fluorescence polarization, triplicate (AID 2328);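 note: purified full length Zta protein with Cy5 labeled ZRE DNA probe; 0% = Zta with DMSO and 100% = wells lacking Zta protein; inhibitors lower polarization by freeing the labeled DNA probe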
Settings: Zta-ZRE DNA binding, Cy5 fluorescence polarization; at 11.1 µM; hits give high values

Chain of Lytic switch protein BZLF1 (Epstein-Barr virus (strain B95-8)) (P03206 whole entry, looked up): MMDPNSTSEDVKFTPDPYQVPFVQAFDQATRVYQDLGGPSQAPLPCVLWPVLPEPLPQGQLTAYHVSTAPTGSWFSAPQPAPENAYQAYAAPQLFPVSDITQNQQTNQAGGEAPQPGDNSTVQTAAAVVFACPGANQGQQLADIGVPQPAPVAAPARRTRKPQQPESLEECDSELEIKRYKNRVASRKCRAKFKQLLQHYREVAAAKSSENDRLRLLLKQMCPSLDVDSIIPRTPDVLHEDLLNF

Q: With `COc1ccc(-c2ccc(Nc3ccc(S(=O)(=O)N4CCCC4)cc3)nn2)cc1OC` as the compound, how does the inhibition read?
A: -8.43% (inactive)

Q: How did the inhibition turn out when `Cc1ccc(C(=O)NNC(=O)c2cc3cc4ccccc4nc3s2)cc1` was run?
A: 7.01% (inactive)

Q: Which inhibition does the source give for `COc1ccc(C(=O)Nc2cccc(NC(=O)c3ccc(OC)cc3OC)n2)c(OC)c1` here?
A: 7.79% (inactive)

Q: `COc1ccc(NC(=O)NCc2ccc3c(c2)OCO3)c(OC)c1` was tested. Which inhibition did it give?
A: -15.6% (inactive)

Q: How did the inhibition turn out when `COC(=O)CSc1nc(C)c2ccc(OC)cc2n1` was run?
A: -0.69% (inactive)

Q: With `N#Cc1ccc(N2Cc3ccccc3/C2=N/C(=O)Nc2ccc(Cl)cc2)cc1` as the compound, how does the inhibition read?
A: -9.43% (inactive)

Q: Which inhibition does the source give for `COC(=O)C1=CN(Cc2ccc(OC)cc2)C=C(C(=O)OC)C1c1ccc(O)c(OC)c1` here?
A: -0.26% (inactive)

Q: Which inhibition does the source give for `O=C(Nc1ccc2ccccc2c1)Nc1ccc2snnc2c1` here?
A: 1.17% (inactive)
